Hit rate of the full screen: of about 77,000 compounds, about 4,600 (6%) were called active. Not shown: some 1% with an inconclusive outcome.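 How the source made its calls: active means mean inhibition above about 93%, with at least 55% of replicates each passing it (limit read from the data, passing the limit was not always enough); inconclusive means only one of those two conditions holds; inactive means neither condition holds.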 Many of the other results were omitted from the sample, so actives are more common in it than they were.
Assay: T. cruzi intracellular proliferation inhibitors, primary screen, cell-based, beta-gal Tulahuen parasites, NIH3T3 host, luminescence (AID 624255)
Conditions: T. cruzi beta-gal in NIH3T3, GalScreen luminescence, 90 h; at 8.34 µM; active compounds read high

inhibition, inactive:
COCC#Cc1ccc([C@@H]2[C@@H](CO)N3CCCCN(C(=O)NC4CCCC4)C[C@H]23)cc1 69.2%, C[C@@H]1CN([C@H](C)CO)C(=O)c2cc(C3=CCCC3)cnc2O[C@@H]1CN(C)C(=O)Nc1ccc(F)cc1 15.9%, COc1ccc(S(=O)(=O)N(C)C[C@@H]2OCCCC[C@@H](C)Oc3ccc(NS(=O)(=O)c4ccccc4)cc3C(=O)N([C@@H](C)CO)C[C@H]2C)cc1 71.3%, CCCN(C)C[C@H]1Oc2cc(C#CCC(C)C)ccc2S(=O)(=O)N([C@H](C)CO)C[C@H]1C 75.8%, COCC(=O)N1C[C@@H](C)[C@H](OC)CN(C)C(=O)c2cc(NC(=O)c3cc(C)on3)ccc2OC[C@@H]1C 60.6%, C[C@H](O)C#Cc1ccc2c(c1)O[C@@H](CN(C)Cc1cccnc1)[C@H](C)CN([C@H](C)CO)S2(=O)=O 46.1%, OC[C@H]1[C@@H](c2ccc(/C=C/c3ccccc3)cc2)[C@H]2CN(Cc3cccnc3)CCCCN21 23.4%, CC(C)C#Cc1ccc2c(c1)O[C@H](CN(C)Cc1ccccn1)[C@H](C)CN([C@H](C)CO)S2(=O)=O 57.8%, CC(=O)N1[C@H](CO)[C@@H](c2ccc(-c3ccccc3)cc2)[C@H]1CNC(=O)C1CC1 -18%, O=C(C[C@@H]1CC[C@H]2[C@@H](COC[C@H](O)CN2C(=O)Nc2ccc(Cl)cc2)O1)NCC1CC1 9.76%, COc1ccccc1-c1ccc2c(c1)[C@H]1[C@H](CCN1S(=O)(=O)c1ccccc1)[C@@H](CO)N2 77.3%, O=C(c1cccc(F)c1)N1CCCCN2[C@H](CO)[C@H](c3ccc(C#CC4(O)CCCC4)cc3)[C@H]2C1 88.1%, CC(=O)N(C)C[C@H]1Oc2cc(-c3ccc(C)cc3)ccc2S(=O)(=O)N([C@@H](C)CO)C[C@@H]1C 98.5%, C[C@@H]1CN([C@H](C)CO)C(=O)c2cc(Br)cnc2O[C@@H]1CN(C)C(=O)Nc1ccc(F)cc1 -142%, C[C@H](CO)N1C[C@H](C)[C@H](CN(C)S(C)(=O)=O)Oc2ncc(C3=CCCCC3)cc2C1=O 47.7%, CO[C@H]1CN(C)C(=O)c2ccc(NC(C)=O)cc2OC[C@H](C)N(C(=O)c2ccccc2)C[C@H]1C -19.6%, O=C(NCc1cccc(F)c1)[C@H]1[C@H](CO)[C@H]2Cn3c(cccc3=O)[C@@H]1N2 23.3%, CN1c2ccc(Br)cc2[C@H]2[C@H](CCN2S(=O)(=O)c2ccccc2)[C@@H]1CO 95.5%, C[C@@H]1CN([C@H](C)CO)C(=O)c2cc(-c3ccc(C#N)cc3)cnc2O[C@@H]1CN(C)C(=O)Nc1ccccc1 33.2%, O=C(Nc1ccc(-c2ccccc2)cc1)[C@@H]1[C@@H](CO)[C@@H]2Cn3c(cccc3=O)[C@H]1N2Cc1ccncc1 10.3%, CC=Cc1ccc2n(c1=O)C[C@@H]1[C@@H](CO)[C@H](C(=O)NCCc3ccccc3)N(C(C)=O)[C@H]21 (mixture of isomers) 28.7%, Cc1ccc(S(=O)(=O)Nc2ccc3c(c2)C(=O)N([C@H](C)CO)C[C@H](C)[C@@H](CN(C)Cc2ccccc2)OCCCC[C@H](C)O3)cc1 38.8%, Cn1cnc(S(=O)(=O)N2C[C@H](O)COC[C@@H]3O[C@H](CC(=O)NCc4cccc(F)c4)CC[C@H]32)c1 34.3%, O=C(C[C@@H]1C[C@H]2c3cc(NS(=O)(=O)c4ccc(F)cc4)ccc3O[C@H]2[C@H](CO)O1)NC1CCCC1 -34%, CN1C(=O)c2cc(NS(C)(=O)=O)ccc2OC[C@H]2O[C@H](CC(=O)NCc3ccccc3)CC[C@H]21 -19.6%, COc1ccc(NC(=O)N[C@H]2CC[C@@H](CCNC(=O)c3cc(Cl)cc(Cl)c3)O[C@H]2CO)cc1 -22.3%, Cc1ccccc1S(=O)(=O)Nc1ccc2c(c1)C(=O)N(C)[C@H]1CC[C@@H](CC(=O)O)O[C@H]1CO2 13.1%, CC(C)CC#Cc1ccc2c(c1)O[C@H](CN(C)C(=O)c1cccnc1)[C@@H](C)CN([C@H](C)CO)S2(=O)=O 78.2%, C[C@H]1CCCCO[C@@H](CN(C)Cc2ccc3c(c2)OCO3)[C@@H](C)CN([C@@H](C)CO)C(=O)c2cc(NC(=O)Nc3ccc(F)cc3)ccc2O1 77.3%, OC[C@@H]1[C@H](c2ccc(C3=CCCC3)cc2)[C@H]2CN(Cc3ccncc3)CCCCN12 75.8%, CCC(=O)N(C)C[C@H]1Oc2cc(C#CC3CCCC3)ccc2S(=O)(=O)N([C@H](C)CO)C[C@@H]1C 86.4%, Cc1noc(C)c1S(=O)(=O)N(C)C[C@@H]1OCCCC[C@@H](C)Oc2ccc(NC(=O)c3ccccc3)cc2C(=O)N([C@@H](C)CO)C[C@@H]1C 14.7%, O=C(c1ccccc1)N1CC[C@H]2[C@H](CO)Nc3ccc(-c4ccc(F)cc4)cc3[C@H]21 59.1%, CCCNC(=O)C[C@@H]1CC[C@@H]2[C@H](COc3ccc(NC(=O)C4CCOCC4)cc3C(=O)N2C)O1 47.3%, C[C@@H]1CN([C@H](C)CO)C(=O)c2cc(NC(=O)CCCN(C)C)ccc2O[C@@H](C)CCCCO[C@@H]1CN(C)Cc1ccncc1 14.7%, CCCNC(=O)Nc1ccc2c(c1)OC[C@@H](C)N(C(=O)c1ccccc1F)C[C@H](C)[C@@H](OC)CN(C)C2=O 52.3%, COc1cccc(-c2ccc([C@H]3[C@H](CO)N4CCCCN(S(=O)(=O)c5cccs5)C[C@@H]34)cc2)c1 91.7%, C[C@@H]1CN([C@@H](C)CO)S(=O)(=O)c2ccc(C3=CCCC3)cc2O[C@H]1CN(C)C(=O)CC1CC1 36%, COC(=O)C[C@@H]1CC[C@H]2[C@@H](COC[C@H](O)CN2C(=O)Nc2ccccc2OC)O1 -19.2%, C[C@H](CO)N1C[C@H](C)[C@@H](CN(C)C(=O)c2ccncc2)Oc2ncc(-c3ccncc3)cc2C1=O 4.66%, O=C(Nc1ccc(F)cc1)N1CCCCN2[C@H](CO)[C@H](c3ccc(C#Cc4ccccc4)cc3)[C@H]2C1 76.6%, COc1ccc(NC(=O)N(C)C[C@@H]2OCCCC[C@@H](C)Oc3ccc(NS(=O)(=O)c4cn(C)cn4)cc3C(=O)N([C@@H](C)CO)C[C@H]2C)cc1 18.4%, CNC(=O)C[C@H]1CC[C@H]2[C@H](COc3ccc(NC(=O)Nc4cccc(C)c4)cc3C(=O)N2C)O1 12.8%, CC=Cc1ccc2n(c1=O)C[C@@H]1[C@@H](CO)[C@H](C(=O)NCC(F)(F)F)N(CCc3ccccc3)[C@H]21 (mixture of isomers) 47.7%, COc1ccc(S(=O)(=O)Nc2ccc3c(c2)C(=O)N([C@H](C)CO)C[C@H](C)[C@@H](CN(C)S(C)(=O)=O)OCCCC[C@@H](C)O3)cc1 50.1%, C[C@@H]1CN([C@@H](C)CO)C(=O)c2cc(NC(=O)Nc3cccc4ccccc34)ccc2O[C@@H]1CN(C)Cc1ccc(-c2ccccc2)cc1 84.4%, C[C@@H]1CN([C@H](C)CO)C(=O)c2cc(C#CCN(C)C)cnc2O[C@H]1CN(C)C(=O)Cc1ccncc1 67.2%, COc1ccc(NC(=O)Nc2ccc3c(c2)C(=O)N([C@@H](C)CO)C[C@H](C)[C@H](CN(C)C(=O)Nc2ccccc2)OCCCC[C@@H](C)O3)cc1 54%, CC(C)NC(=O)N(C)C[C@H]1Oc2ncc(C#CC3CCCCC3)cc2C(=O)N([C@H](C)CO)C[C@@H]1C 84.2%, O=C(C[C@H]1CC[C@H]2[C@@H](COC[C@H](O)CN2S(=O)(=O)c2cccc(Cl)c2)O1)Nc1ccccc1 11.3%, Cc1ccc(S(=O)(=O)Nc2ccc3c(c2)C(=O)N(C)[C@@H]2CC[C@@H](CC(=O)O)O[C@H]2CO3)cc1 33.9%, COCC(=O)Nc1ccc2c(c1)C(=O)N(C)C[C@H](OC)[C@@H](C)CN(C(=O)c1cnccn1)[C@H](C)CO2 7.73%

inhibition, active:
C[C@@H]1CCCCO[C@H](CN(C)C(=O)Nc2cccc3ccccc23)[C@H](C)CN([C@H](C)CO)C(=O)c2cc(NS(=O)(=O)c3cccs3)ccc2O1 115%, Cc1noc(C)c1S(=O)(=O)Nc1ccc2c(c1)C(=O)N([C@@H](C)CO)C[C@@H](C)[C@H](CN(C)S(=O)(=O)c1ccc(Cl)cc1)OCCCC[C@H](C)O2 96.3%, CC(C)CC#Cc1ccc2c(c1)O[C@H](CN(C)Cc1cccnc1)[C@H](C)CN([C@@H](C)CO)S2(=O)=O 103%, COc1ccc(S(=O)(=O)N2CCCCN3[C@H](C2)[C@H](c2ccc(C#CCC(C)C)cc2)[C@@H]3CO)cc1 103%, CN1C(=O)c2cc(NC(=O)Nc3ccccc3F)ccc2OC[C@H]2O[C@H](CC(=O)NCc3ccc(-c4ccccc4)cc3)CC[C@H]21 101%, C[C@@H]1CN([C@@H](C)CO)C(=O)CCCn2cc(nn2)CO[C@@H]1CN(C)S(=O)(=O)c1ccccc1F 112%, C[C@@H]1CCCCO[C@@H](CN(C)Cc2ccccc2)[C@H](C)CN([C@H](C)CO)C(=O)c2cc(NC(=O)Nc3cccc4ccccc34)ccc2O1 112%, C[C@H]1CN([C@@H](C)CO)C(=O)c2cc(NC(=O)Nc3ccc4c(c3)OCO4)ccc2O[C@@H]1CN(C)Cc1ccc(Oc2ccccc2)cc1 119%, COc1ccc(S(=O)(=O)N2CCCCN3[C@H](CO)[C@@H](c4ccc(C#CC(C)C)cc4)[C@H]3C2)cc1 106%, C[C@@H]1CN([C@@H](C)CO)C(=O)c2cc(NC(=O)Nc3cccc4ccccc34)ccc2O[C@H]1CN(C)Cc1ccc(Oc2ccccc2)cc1 121%, C[C@H]1CN([C@@H](C)CO)S(=O)(=O)c2ccc(C#CCN(C)C)cc2O[C@@H]1CN(C)Cc1ccc(F)cc1 115%
